# Assay results taken from the supplement of paper PMC6555819.
# Experiments:
# Experiment in all cases: PBM binding z-score (relative to random genomic background probes); higher = stronger binding; sequences stand for … in GC…GCGATTGACAGCGTAGAATGAAGG
# [1] = tested on: PPARg:RXRa DBDmut IVT, anti-RXR (DBD mutation: RXRa K156A/R161A, NR concentration 270 nM, RXRa partner concentration 90 nM)
# Procedure, shortened: (§1)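 Each nuclear receptor dimer, without ligand, was incubated for 1 h on custom Agilent 4×180K protein-binding microarrays. Binding was detected with antibodies against each partner (one per run), and scanned fluorescence was regression-normalized. The binding z-scores are referenced to random human genomic background probes.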
# [2] = tested on: PPARg:RXRa IVT, anti-PPARg (NR concentration 270 nM, RXRa partner concentration 90 nM)
# Procedure, shortened: as §1
# [3] = tested on: PPARg DBDmut:RXRa IVT, anti-PPARg (DBD mutation: PPARg1 K132A/R137A, NR concentration 270 nM, RXRa partner concentration 90 nM)
# Procedure, shortened: as §1
# [4] = tested on: PPARg DBDmut IVT, anti-PPARg (DBD mutation: PPARg1 K132A/R137A, NR concentration 270 nM)
# Procedure, shortened: as §1
# [5] = tested on: PPARg homodimer (NR concentration 180 nM)
# Procedure, shortened: as §1
# [6] = tested on: PXR:RXRa (NR concentration 270 nM, RXRa partner concentration 90 nM)
# Procedure, shortened: as §1
# [7] = tested on: PXR homodimer (NR concentration 270 nM)
# Procedure, shortened: as §1
# [8] = tested on: RARa:RXR (NR concentration 270 nM, RXRa partner concentration 90 nM)
# Procedure, shortened: as §1
# [9] = tested on: RARa homodimer (NR concentration 270 nM)
# Procedure, shortened: as §1
# [10] = tested on: RARb:RXRa (NR concentration 270 nM, RXRa partner concentration 90 nM)
# Procedure, shortened: as §1
sequence,measurement,setting,value
CGTCCAAGGTCAAAGGGCAGTGAAGAGATGACGG,PBM binding z-score,[1],2.96
same,PBM binding z-score,[2],4.49
same,PBM binding z-score,[3],0.0203
same,PBM binding z-score,[4],0.196
same,PBM binding z-score,[5],2.9
same,PBM binding z-score,[6],4.98
same,PBM binding z-score,[7],1.24
same,PBM binding z-score,[8],6.27
same,PBM binding z-score,[9],1.01
same,PBM binding z-score,[10],5.36
GCTATTAGTTGAAAGGGCATCCGAATGATTCTCG,PBM binding z-score,[1],0.6
same,PBM binding z-score,[2],0.576
same,PBM binding z-score,[3],0.336
same,PBM binding z-score,[4],0.482
same,PBM binding z-score,[5],1.17
same,PBM binding z-score,[6],0.67
same,PBM binding z-score,[7],0.374
same,PBM binding z-score,[8],1.21
same,PBM binding z-score,[9],0.477
same,PBM binding z-score,[10],1.65
ATATGTCGGTTAAGGGTCATTCAGGTTGGTTCGC,PBM binding z-score,[1],2.75
same,PBM binding z-score,[2],4.81
same,PBM binding z-score,[3],2.12
same,PBM binding z-score,[4],1.06
same,PBM binding z-score,[5],3.13
same,PBM binding z-score,[6],5.03
same,PBM binding z-score,[7],2.46
same,PBM binding z-score,[8],4.78
same,PBM binding z-score,[9],2.84
same,PBM binding z-score,[10],3.31
TCTCGGAGGACACGAAGGTCAGGGCTTTCCAGAG,PBM binding z-score,[1],1.37
same,PBM binding z-score,[2],0.884
same,PBM binding z-score,[3],-0.402
same,PBM binding z-score,[4],-1.18
same,PBM binding z-score,[5],1.07
same,PBM binding z-score,[6],1.89
same,PBM binding z-score,[7],0.452
same,PBM binding z-score,[8],2.52
same,PBM binding z-score,[9],-0.205
same,PBM binding z-score,[10],3.48
CGAACTAGGTCGTTGACAGGACAGTGAATAGTAA,PBM binding z-score,[1],5.75
same,PBM binding z-score,[2],5.01
same,PBM binding z-score,[3],0.86
same,PBM binding z-score,[4],0.354
same,PBM binding z-score,[5],0.203
same,PBM binding z-score,[6],0.234
same,PBM binding z-score,[7],-0.188
same,PBM binding z-score,[8],0.276
same,PBM binding z-score,[9],-0.436
same,PBM binding z-score,[10],1.18
ATCGAAAGGTCGAAGATGAGTATACCCACCCGAA,PBM binding z-score,[1],-0.341
same,PBM binding z-score,[2],1.22
same,PBM binding z-score,[3],0.714
same,PBM binding z-score,[4],0.471
same,PBM binding z-score,[5],1.15
same,PBM binding z-score,[6],1.97
same,PBM binding z-score,[7],0.241
same,PBM binding z-score,[8],2.66
same,PBM binding z-score,[9],0.939
same,PBM binding z-score,[10],3.69
TCTTGTAGATCAATAGAGTTTAAGAAAGTGCGCT,PBM binding z-score,[1],1.58
same,PBM binding z-score,[2],0.625
same,PBM binding z-score,[3],0.851
same,PBM binding z-score,[4],0.852
same,PBM binding z-score,[5],-0.192
same,PBM binding z-score,[6],2.24
same,PBM binding z-score,[7],0.847
same,PBM binding z-score,[8],0.263
same,PBM binding z-score,[9],0.0115
same,PBM binding z-score,[10],0.375
TCGAGTAGGTTAGGAGCATTCAGAATGGCGTCGA,PBM binding z-score,[1],1.4
same,PBM binding z-score,[2],0.397
same,PBM binding z-score,[3],-0.907
same,PBM binding z-score,[4],-1.2
same,PBM binding z-score,[5],-0.371
same,PBM binding z-score,[6],-0.392
same,PBM binding z-score,[7],-0.58
same,PBM binding z-score,[8],-0.181
same,PBM binding z-score,[9],-0.978
same,PBM binding z-score,[10],0.0424
ATCGAAAGGTCGTTAGGTGAGTATACAGAAAGGC,PBM binding z-score,[1],0.388
same,PBM binding z-score,[2],2.1
same,PBM binding z-score,[3],1.14
same,PBM binding z-score,[4],1.04
same,PBM binding z-score,[5],1.51
same,PBM binding z-score,[6],2.9
same,PBM binding z-score,[7],0.99
same,PBM binding z-score,[8],3.2
same,PBM binding z-score,[9],0.848
same,PBM binding z-score,[10],3.53
ATACCAAGGTGATCGTGAGGTCATTGATACTAAC,PBM binding z-score,[1],0.662
same,PBM binding z-score,[2],2.58
same,PBM binding z-score,[3],0.666
same,PBM binding z-score,[4],0.349
same,PBM binding z-score,[5],2.35
same,PBM binding z-score,[6],5.39
same,PBM binding z-score,[7],4.33
same,PBM binding z-score,[8],4.55
same,PBM binding z-score,[9],0.789
same,PBM binding z-score,[10],3.25
CGAACTAGGTCAGAACAGGACAGTGAGGGATGAT,PBM binding z-score,[1],7.05
same,PBM binding z-score,[2],7.16
same,PBM binding z-score,[3],2.36
same,PBM binding z-score,[4],0.0779
same,PBM binding z-score,[5],0.578
same,PBM binding z-score,[6],0.829
same,PBM binding z-score,[7],0.211
same,PBM binding z-score,[8],1.06
same,PBM binding z-score,[9],0.238
same,PBM binding z-score,[10],2.94
CAAACTAGGTTACGAAAGGTCAAAGTCGAATGAC,PBM binding z-score,[1],7.07
same,PBM binding z-score,[2],7.68
same,PBM binding z-score,[3],2.53
same,PBM binding z-score,[4],2.93
same,PBM binding z-score,[5],4.81
same,PBM binding z-score,[6],6.22
same,PBM binding z-score,[7],1.73
same,PBM binding z-score,[8],6.69
same,PBM binding z-score,[9],3.24
same,PBM binding z-score,[10],4.82
CGTCCAAGGTCAATGCCAGGTCAGTGAAAGCATT,PBM binding z-score,[1],2.99
same,PBM binding z-score,[2],3.63
same,PBM binding z-score,[3],0.209
same,PBM binding z-score,[4],-0.326
same,PBM binding z-score,[5],7.26
same,PBM binding z-score,[6],5.48
same,PBM binding z-score,[7],2.85
same,PBM binding z-score,[8],6.58
same,PBM binding z-score,[9],1.59
same,PBM binding z-score,[10],5.39
CCTTCTGGGCCATCAGGTCATTGATATCAACGTT,PBM binding z-score,[1],4.77
same,PBM binding z-score,[2],5.03
same,PBM binding z-score,[3],0.4
same,PBM binding z-score,[4],0.236
same,PBM binding z-score,[5],1.37
same,PBM binding z-score,[6],1.64
same,PBM binding z-score,[7],0.618
same,PBM binding z-score,[8],2.31
same,PBM binding z-score,[9],0.159
same,PBM binding z-score,[10],2.28
CAACCAAGGTGAACAAGGTCGTTGATTACTATTC,PBM binding z-score,[1],2.56
same,PBM binding z-score,[2],3.05
same,PBM binding z-score,[3],0.422
same,PBM binding z-score,[4],0.588
same,PBM binding z-score,[5],0.973
same,PBM binding z-score,[6],2.8
same,PBM binding z-score,[7],1.68
same,PBM binding z-score,[8],2.42
same,PBM binding z-score,[9],0.281
same,PBM binding z-score,[10],2.29
CTCGAAAGGCCGTGCTCAGGTGAGTATACCAAAC,PBM binding z-score,[1],-0.523
same,PBM binding z-score,[2],-0.175
same,PBM binding z-score,[3],-0.959
same,PBM binding z-score,[4],-0.325
same,PBM binding z-score,[5],-1.11
same,PBM binding z-score,[6],-0.568
same,PBM binding z-score,[7],-0.631
same,PBM binding z-score,[8],-0.118
same,PBM binding z-score,[9],-0.796
same,PBM binding z-score,[10],1.05
ACTAGCAGGCCAAGTTTGGGTCACTCATACAAAG,PBM binding z-score,[1],1.29
same,PBM binding z-score,[2],1.09
same,PBM binding z-score,[3],-0.419
same,PBM binding z-score,[4],-0.428
same,PBM binding z-score,[5],0.652
same,PBM binding z-score,[6],0.707
same,PBM binding z-score,[7],-0.211
same,PBM binding z-score,[8],1.55
same,PBM binding z-score,[9],-0.601
same,PBM binding z-score,[10],1.53
ATACCAAGGTGATCATGAGGTCGTTGATACTAAC,PBM binding z-score,[1],0.474
same,PBM binding z-score,[2],1.5
same,PBM binding z-score,[3],0.599
same,PBM binding z-score,[4],0.991
same,PBM binding z-score,[5],0.68
same,PBM binding z-score,[6],3.42
same,PBM binding z-score,[7],1.96
same,PBM binding z-score,[8],2.22
same,PBM binding z-score,[9],0.136
same,PBM binding z-score,[10],1.49
TGTCAAAGTTCAAAGGTAACGTAGGTATCCACAC,PBM binding z-score,[1],0.105
same,PBM binding z-score,[2],4.5
same,PBM binding z-score,[3],1.01
same,PBM binding z-score,[4],1.42
same,PBM binding z-score,[5],2.88
same,PBM binding z-score,[6],5.78
same,PBM binding z-score,[7],3.36
same,PBM binding z-score,[8],6.75
same,PBM binding z-score,[9],1.57
same,PBM binding z-score,[10],5.06
CCTGCTAGATCATGGTCAGCTAATCTACAGTATG,PBM binding z-score,[1],0.393
same,PBM binding z-score,[2],-0.546
same,PBM binding z-score,[3],-0.661
same,PBM binding z-score,[4],-0.698
same,PBM binding z-score,[5],-0.74
same,PBM binding z-score,[6],-0.448
same,PBM binding z-score,[7],-0.524
same,PBM binding z-score,[8],-0.328
same,PBM binding z-score,[9],-0.726
same,PBM binding z-score,[10],-0.0385
CCTAGCAGGCCAATCTGCGTCACTCAAGGCTTGA,PBM binding z-score,[1],1.32
same,PBM binding z-score,[2],-0.303
same,PBM binding z-score,[3],-1.31
same,PBM binding z-score,[4],-0.968
same,PBM binding z-score,[5],-0.505
same,PBM binding z-score,[6],-0.683
same,PBM binding z-score,[7],-0.513
same,PBM binding z-score,[8],-0.426
same,PBM binding z-score,[9],-0.164
same,PBM binding z-score,[10],0.0378
GCTAGTTGGTCAGTAAAAGGTCTCACACCGGTCG,PBM binding z-score,[1],0.501
same,PBM binding z-score,[2],0.748
same,PBM binding z-score,[3],0.0123
same,PBM binding z-score,[4],-0.176
same,PBM binding z-score,[5],0.542
same,PBM binding z-score,[6],-0.0714
same,PBM binding z-score,[7],0.00189
same,PBM binding z-score,[8],0.298
same,PBM binding z-score,[9],-0.00415
same,PBM binding z-score,[10],1.19
CCTACTGGGCCAAAAAGGTCTTTGATGCCGATAA,PBM binding z-score,[1],3.45
same,PBM binding z-score,[2],2.65
same,PBM binding z-score,[3],-0.719
same,PBM binding z-score,[4],-0.578
same,PBM binding z-score,[5],-0.284
same,PBM binding z-score,[6],-0.31
same,PBM binding z-score,[7],-0.67
same,PBM binding z-score,[8],-0.184
same,PBM binding z-score,[9],-0.777
same,PBM binding z-score,[10],0.422
